About 83,000 compounds went through this panel and 20% of them were active in at least one assay; those are over-represented in the sample as a whole.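 Plates (96-well) were seeded with cells, treated with compound at one concentration, and incubated for 48 hours before percent growth was determined.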 Unmarked numbers belong to inactive results. Calls of active or inactive are those of the source. Rule for the calls: active = growth percent below 10; inactive = the rest.
Assays:
Experiment in all cases: NCI-60 one-dose screen, 48 h (100 = growth as untreated, 0 = no growth, -100 = all killed)
Conditions in all cases: 10 µM unless noted
BT-549 breast = system: BT-549 breast
SW-620 colon = system: SW-620 colon
MCF7 breast = system: MCF7 breast
HCT-116 colon = system: HCT-116 colon
HCC-2998 colon = system: HCC-2998 colon
MDA-MB-435 melanoma = system: MDA-MB-435 melanoma
KM12 colon = system: KM12 colon

Structure (SMILES) | growth (BT-549 breast) | growth (SW-620 colon) | growth (MCF7 breast) | growth (HCT-116 colon) | growth (HCC-2998 colon) | growth (MDA-MB-435 melanoma) | growth (KM12 colon)
CN(C(=O)c1ccccc1)N(C)C(=O)c1ccccc1 | 97% | 106% | 95.2% | 100% | 116% | – | –
COc1cc([C@@H]2c3cc4c(cc3C(O[C@@H]3O[C@@H]5CO[C@@H](c6cccs6)OC5[C@H](O)[C@H]3O)C3COC(=O)[C@@H]32)OCO4)cc(OC)c1O (stereo not given in full) | -20.3% (active) | -8.91% (active) | – | -56.7% (active) | -76.4% (active) | -21.1% (active) | -45.9% (active)
CCCCCCCCCCC[C@@H](C[C@H]1OC(=O)[C@H]1CCCCCC)OC(=O)[C@@H](CC(C)C)NC=O | 31.6% | 77.6% | – | 34% | 55.1% | 69% | 53%
CC(=O)O[C@H]1C(=O)[C@@]2(C)C([C@H](OC(=O)c3ccccc3)[C@]3(O)C[C@H](OC(=O)[C@H](O)[C@@H](NC(=O)c4ccccc4)c4ccccc4)C(C)=C1C3(C)C)[C@]1(OC(C)=O)CO[C@@H]1C[C@@H]2O (stereo not given in full) | 30.5% | 43.4% | – | 7.81% (active) | -22.4% (active) | -11.5% (active) | 9.05% (active)
Fc1ccc([C@@H]2CCNC[C@H]2COc2ccc3c(c2)OCO3)cc1 | 84.2% | 98.4% | – | 49.8% | -66.8% (active) | 46.5% | 76.4%
N=c1ccn2c(n1)O[C@@H]1[C@@H](O)[C@H](CO)O[C@@H]12 | 83.5% | 66.5% | – | 37.4% | 50.2% | 57.1% | 77.4%
COc1ccc2[nH]c(-c3ccccc3)cc2c1 | – | 102% | 95% | 100% | 118% | 100% | 99.3%
CCN(CC)c1ccc(C(O)C2=CC(=O)c3ccccc3C2=O)cc1 (stereo not given) | 23.6% | -42.7% (active) | 9.53% (active) | -9.43% (active) | -60.5% (active) | – | 1.59% (active)
CCC(C)(C)C(=O)O[C@H]1C[C@@H](C)C=C2C=C[C@H](C)[C@H](CC[C@@H]3C[C@@H](O)CC(=O)O3)[C@H]21 | 84% | 61.2% | – | 20.4% | 71.9% | 68.8% | 90.7%
NC(=O)c1ncn([C@@H]2O[C@H](CO)[C@@H](O)[C@H]2O)n1 | 105% | 71.5% | – | 89.6% | 87.6% | 101% | 100%
Cc1ccsc1/C=C/C1=NCCCN1C | 102% | 105% | – | 103% | 102% | 103% | 114%
